Reference: the OligoGym collection

How the values were obtained:
Test in all cases: pooled miR-30 sensor sort-seq; sequence = guide strand
Conditions in all cases: shRNA
TMEM42 = biological target: TMEM42
TMEM8B = biological target: TMEM8B
TMEM231 = biological target: TMEM231
TMEM70 = biological target: TMEM70

AATAAGGAACACTCCTCCCCAC
sensor-assay potency score (higher = more potent) (TMEM42): 0.0225

TATCTATGCATGACAGTTTGGG
sensor-assay potency score (higher = more potent) (TMEM8B): -0.202

TAGAGTTACATGACTGGCTTTT
sensor-assay potency score (higher = more potent) (TMEM42): -0.949

ATAATTGTGTGTGCGCAGCAGC
sensor-assay potency score (higher = more potent) (TMEM8B): -0.93

TAGAAGTGGACAGAGAAGGTGT
sensor-assay potency score (higher = more potent) (TMEM8B): 0.765

TTATCTATGCATGACAGTTTGG
sensor-assay potency score (higher = more potent) (TMEM8B): -0.348

TACGCGGTCGCGGACACGGCGC
sensor-assay potency score (higher = more potent) (TMEM42): -1.65

TGAAGGTGTAGACTGCAGCTTC
sensor-assay potency score (higher = more potent) (TMEM8B): -0.202

AAGCACTGCTGTCTCTGTCTGT
sensor-assay potency score (higher = more potent) (TMEM8B): -0.532

TTACCATCTCCCAGAATCCTGG
sensor-assay potency score (higher = more potent) (TMEM231): -0.723

AAACCCATGCTCACCTCGCTGC
sensor-assay potency score (higher = more potent) (TMEM42): -0.311

TAGGCCACCACAGCTCAGCGGC
sensor-assay potency score (higher = more potent) (TMEM231): -1.06

TAGGTGAGCGCATCTGCACTGT
sensor-assay potency score (higher = more potent) (TMEM8B): -0.509

ATGTAGAAGTAGTTGTCCCGGG
sensor-assay potency score (higher = more potent) (TMEM8B): -0.575

TTAACAATCAGTCACTAACGGA
sensor-assay potency score (higher = more potent) (TMEM70): -0.588

TTGAAAAAGTCACTGTGACAGA
sensor-assay potency score (higher = more potent) (TMEM42): -0.719

TCCATACAGCACATAGCCCAGG
sensor-assay potency score (higher = more potent) (TMEM42): -1.77

TAAGAAATGACTTCCACAGGGT
sensor-assay potency score (higher = more potent) (TMEM231): 0.705

TTTAAGAATCGAACATATCCTT
sensor-assay potency score (higher = more potent) (TMEM70): 0.136

TTTTGTAATAAAGTGAAGCAGC
sensor-assay potency score (higher = more potent) (TMEM70): -0.766

TTTATTATAAACAAACATCATT
sensor-assay potency score (higher = more potent) (TMEM70): -1.08

TAAGATGCAGACACCACCGCAT
sensor-assay potency score (higher = more potent) (TMEM8B): 0.345

TCCATGTCGGTCAAGCTGCAGA
sensor-assay potency score (higher = more potent) (TMEM8B): -1.7

TAGAACACTGCTGCAGCTGCAC
sensor-assay potency score (higher = more potent) (TMEM42): -0.354

TAATACATAAGCATGACACAGA
sensor-assay potency score (higher = more potent) (TMEM42): 0.407

TTAAGAATCGAACATATCCTTC
sensor-assay potency score (higher = more potent) (TMEM70): -0.465

TGGTGAAACACTGTACTCGTTT
sensor-assay potency score (higher = more potent) (TMEM70): -0.765

TAAACCCATGCTCACCTCGCTG
sensor-assay potency score (higher = more potent) (TMEM42): -1.26

TAGCTGGTAACCACAGCCCCGG
sensor-assay potency score (higher = more potent) (TMEM8B): -1.14

TGTAGAAGTAGTTGTCCCGGGT
sensor-assay potency score (higher = more potent) (TMEM8B): 0.134
